For the assay, the system named is VDR:RXRa (NR concentration 270 nM, RXRa partner concentration 90 nM). The assay can be described thus: PBM binding z-score (relative to random genomic background probes); higher = stronger binding; sequences stand for … in GC…GCGATTGACAGCGTAGAATGAAGG
As to the method: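 Protein-binding microarray (Agilent 4x180K custom design, double-stranded 60-nt probes: 5' GC cap, 34-nt variable region, 24-nt constant primer region; full probe sequence given). Purified or IVT nuclear receptor:RXRα heterodimers (3:1 NR:RXRα, mostly 270:90 nM) or homodimers were incubated for 1 h in PBS with 2% milk and no ligand, then detected with Alexa488 antibodies. Fluorescence from o1-orientation probes (~5 replicates averaged) was converted to z-scores against 500 random hg19 background probes. Variable regions are seed direct-repeat (DR0–DR5) sites, all their single-nucleotide variants and half-site ablations.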
CTATGTAGGTTAAGGGGGTAATTCAGTTTGAAAG had a PBM binding z-score of 3.5.
Sequence CCTTACGGGTCAGTGACAGGTTATAGCATTTGGA gave a PBM binding z-score of 2.49.
As to TCAGATAGGTAAAGGTGAAAGTCGAACGATATGA, the PBM binding z-score turned out to be 0.979.
Regarding CGTCGAAGGTCAATGCTAGGTCAGTGAAAGCATT, the PBM binding z-score was 4.47.
CCTACTGGGGCACGAAAGGTCATTGATTCAGTGA: the PBM binding z-score amounted to 4.61.
Turning to GATAGTTGGTCAGTAAAAGGTCACACACCGGTCG, the PBM binding z-score was determined as 3.94.
The sequence CGAACTAGGTCACCAGGACCGTGAAGAGGTTGGA had a PBM binding z-score of 2.4.
In the case of TCATATAGGTTAAGGTGAAAGTCGAACGATATGA, the PBM binding z-score was determined as 0.985.
As for CTAACTAGGTCACCGGAAGGTCAAAGTCCGCATG, the PBM binding z-score turned out to be 6.08.
For CGTCCAAGGTCAATGCTAGGTCACTGAAAGCATT the value was 5.55; for CGAACTAGGTCATCAGGACAGTGAAGAGGTTGGA, 1.89.
CGAACTAGGTCAAAGGACAGGGAAAGGCGACGTA: the PBM binding z-score is 1.27.
Take CATACCGGGTCAGCTAGGCCAGAGTAGGGACGGC: the PBM binding z-score stood at 2.57.
The sequence ATCGAAAGGTCGTGAGGTGAGTACACAGAAAGGC returned a PBM binding z-score of 4.14.
On to ATCGAAAGGTCGACGAGTTGAGTATACACCGTTT, for which the PBM binding z-score came to 6.08.
In turn, CGAACTAGGTCAAAGGACAGTGATAGGCGACGTA came in with a PBM binding z-score of 1.45.
For CGTCTAAGGTCAGCAGGTCAGTGAAAGCGACGTG, the PBM binding z-score came out at 4.3.
For CGAACTAGGTCACCAGGACGGTGAAGAGGTTGGA the value was 1.77; for CGAACTAGGTCAAAGGAGAGTGAAAGGCGACGTA, 0.961.
TAGCCTAGGTCATTGGGCCAGTATAGTACGCATC displayed a PBM binding z-score of 2.11.
With CAAACTAGGTCACCGGAAAGTCAAAGTCCGCATG, the PBM binding z-score came out at 2.61.
CCTCGGAGGTCAGAAGGTCAGAGCTGTCCGCTTT showed a PBM binding z-score of 4.38.
In turn, CGAAGTAGGTCACCAGGACAGTGAAGAGGTTGGA displayed a PBM binding z-score of 2.07.
Take CGAACTAGGTCACCAAGACAGTGAAGAGGTTGGA: the PBM binding z-score worked out at 1.49.
Consider CGAACTAGGTCACCAGGACACTGAAGAGGTTGGA, for which the PBM binding z-score amounted to 2.56.
Sequence CCAGACAGGTGAAAGGTAACTCCGTCTGGTACGC gave a PBM binding z-score of 0.557.
In turn, CAGCCTAGGTGAGGGCCAGTATAGGAGGAACGTT showed a PBM binding z-score of -0.634.
The same measure for CGAACTAGGACAAAGGACAGTGAAAGGCGACGTA: -0.353; for CGAACTAGGTCACGAGGACAGTGAAGAGGTTGGA: 2.75.
For CGAACTAGTTCAAAGGACAGTGAAAGGCGACGTA the value was 0.0501.
In the case of CGTCCAAGGTCAAGCTCAGTGAAAGAGACTCGAA, the PBM binding z-score was 4.06.
In the case of CCGAGTAGGCTACGAGGGGGCATTCAGTGCGAAT, the PBM binding z-score was 3.16.
For CCGAGTAGGTTACGAGGGGGCATTCACTGCGAAT, the PBM binding z-score amounted to 4.98.
On to CGAACTAGGTCACCAGGACAGAGAAGAGGTTGGA, for which the PBM binding z-score stood at 2.04.
On to CTATGTTGGTTAAGGGGGTCATTCAGTTTGAAAG, for which the PBM binding z-score was 6.64.
ATATTTAGGTTAGGGTCATTCAGAAAGTAGGGAA displayed a PBM binding z-score of 4.6.
In the case of GCTTCCGGGTCAAAGGTTATAGCATGAATAGAAT, the PBM binding z-score is 5.69.
The sequence CGAACTATGTCACCAGGACAGTGAAGAGGTTGGA showed a PBM binding z-score of 0.173.
The sequence ATATGTAGGTTAGGGTCATTCATAAAGTAGGGAA returned a PBM binding z-score of 4.67.
Regarding CCGACTGGGGCAAAGGTCACCATACTCAGTACGA, the PBM binding z-score was 4.7.

The values are drawn from the supplement of paper PMC6555819.
